Assay results from PubChem BioAssay (NCATS).
Active and inactive are the calls of the source. Calls come from the whole dose curve.

Assay: qHTS drug screen for cell cycle checkpoint inhibitors in PARPi-resistant BRCA-mutant ovarian cancer cell lines. (AID 1963452)
Details: PEO1/OlaR viability, CellTiter-Glo luminescence, 96 h, stronger effect = lower value
From the text: Women's Malignancies Branch, Center for Cancer Research (CCR),
National Cancer Institute (NCI), National Institutes of Health (NIH), Bethesda, MD
Poly (ADP-ribose) polymerase inhibitors (PARPis) have changed the treatment paradigm in breast cancer gene (BRCA) - mutant high-grade serous ovarian carcinoma (HGSC). However, most patients eventually develop resistance to PARPis, highlighting an unmet need for improved therapeutic strategies. Using high-throughput drug screens, we identified ataxia telangiectasia and rad3-related protein/checkpoint kinase 1 (CHK1) pathway inhibitors as cytotoxic and further validated the activity of the CHK1 inhibitor (CHK1i) prexasertib in PARPi-sensitive and -resistant BRCA-mutant HGSC cells and xenograft mouse models. CHK1i monotherapy induced DNA damage, apoptosis, and tumor size reduction. We then conducted a phase 2 study (NCT02203513) of prexasertib in patients with BRCA-mutant HGSC. The treatment was well tolerated but yielded an objective response rate of 6% (1 of 17; one partial response) in patients with previous PARPi treatment. […] BRCA reversion mutation in previously PARPi-treated BRCA-mutant patients was not associated with resistance to CHK1i.
Among others, 1082 oncology drugs, both approved and investigational, were prioritized based on their status in clinical trial development. […] Drugs with average Z-AUC values less than -1.0 in all three cell lines were classified as "hits" resulting in 151 oncology drug hits. The screen also confirmed cross-resistance between olaparib and other PARPis (rucaparib, niraparib, and talazoparib) in PARPi-resistant PEO1/OlaR and PEO4.
[1] G. L. Lin, K. M. Wilson, M. Ceribelli, B. Z. Stanton, P. J. Woo, S. Kreimer, E. Y. Qin, X. Zhang, J. Lennon, S. Nagaraja, P. J. Morris, M. Quezada, S. M. Gillespie, D. Y. Duveau, A. M. Michalowski, P. Shinn, R. Guha, M. Ferrer, C. Klumpp-Thomas, S. Michael, C. McKnight, P. Minhas, Z. Itkin, E. H. Raabe, L. Chen, R. Ghanem, A. C. Geraghty, L. Ni, K. I. Andreasson, N. A. Vitanza, K. E.Warren, C. J. Thomas, M. Monje, Therapeutic strategies for diffuse midline glioma from high-throughput combination drug screening. Sci. Transl. Med. 11, (2019).
[2] T. M. Yamamoto, A. McMellen, Z. L. Watson, J. Aguilera, R. Ferguson, E. Nurmemmedov, T. Thakar, G. L. Moldovan, H. Kim, D. M. Cittelly, A. M. Joglar, E. P. Brennecke, H. Wilson, K. Behbakht, M. J. Sikora, B. G. Bitler, Activation of Wnt signaling promotes olaparib resistant ovarian cancer. Mol. Carcinog. 58, 1770 - 1782 (2019).
PROTOCOL TABLE (as described by Inglese J, Shamu CE and Guy RK. 2007)
SEQUENCE No. (e.g., 1, 2, 3, etc.); […] (e.g., Cells, Incubation, Reagent, etc.); VALUE; DESCRIPTION.
1; Compounds; 20nL; 1536-well white tissue culture-treated plates.
2; Cells; 5 uL; PEO1, PEO4, and PEO1/OlaR cells at 600 cells per well.
3; Incubation; 96 hr; 37C, 95% humidity, 5% CO2.
4; Reagent; 3 uL; CellTiter-Glo (Promega).
5; Incubation; 15 min; room temperature.
6; Detection; Luminescence, PHERAstar (BMG Labtech) plate reader.
NOTES (numbers refer to Sequence numbers above)
1. MIPE 5.0 compounds were acoustically dispensed by Echo Acoustic Liquid Handler (Beckman Coulter Life Sciences). Each compound was plated at an 11-point concentration range with 1:3 dilution. Bortezomib, a proteasome inhibitor (final concentration, 20 uM), was used as a positive.
2. PEO1, PEO4, and PEO1/OlaR were trypsinized and dispensed in 5 uLof growth medium using a Multidrop Combi dispenser at a density of 600 cells per well to allow compounds to be present during the exponential growth phase.
3. Plates were incubated for 96 hours at standard incubator conditions and covered by a stainless steel gasketed lid to prevent evaporation.
4. Three microliters of CellTiter-Glo (Promega) were added to each well.
5. Plates were incubated at room temperature for 15 min with a stainless-steel lid in place.
6. Luminescence readings were taken using PHERAstar (BMG Labtech). […]

[1] = measured here: PEO1 parental Z-AUC

## Nc1[nH]c(=O)ncc1F
  Z-AUC: 1.66 (inactive)
[1]
  Z-AUC: 1.6
Measured here: PEO4 Z-AUC
  Z-AUC: 1.51

## CO[C@@]12[C@H](COC(N)=O)C3=C(C(=O)C(C)=C(N)C3=O)N1C[C@@H]1N[C@@H]12
  Z-AUC: 0.952 (inactive)
[1]
  Z-AUC: 0.894
Measured here: PEO4 Z-AUC
  Z-AUC: 1.04

## N[C@@H](Cc1ccc(O)c(O)c1)C(=O)O
  Z-AUC: -0.0147 (inactive)
[1]
  Z-AUC: 0.128
Measured here: PEO4 Z-AUC
  Z-AUC: 0.735

## COc1ccc(-c2ccc3cc(C(=O)O)ccc3c2)cc1C12CC3CC(CC(C3)C1)C2
  Z-AUC: 0.117 (inactive)
[1]
  Z-AUC: -0.0792
Measured here: PEO4 Z-AUC
  Z-AUC: -0.489

## CN(C)CCc1c[nH]c2ccc(CS(=O)(=O)N3CCCC3)cc12
  Z-AUC: 1.7 (inactive)
[1]
  Z-AUC: 1.58
Measured here: PEO4 Z-AUC
  Z-AUC: 1.04

## CCOC(=O)[C@H](CCc1ccccc1)N[C@H]1CS[C@H](c2cccs2)CN(CC(=O)O)C1=O
  Z-AUC: -0.655 (inactive)
[1]
  Z-AUC: -0.787
Measured here: PEO4 Z-AUC
  Z-AUC: -0.726

## CNC1CCCN(c2c(F)cc3c(=O)c(C(=O)O)cn(C4CC4)c3c2OC)C1 (configuration not stated)
  Z-AUC: 1.39 (inactive)
[1]
  Z-AUC: 1.15
Measured here: PEO4 Z-AUC
  Z-AUC: 1.09

## CC(C(=O)O)c1ccc2c(c1)CC(=O)c1ccccc1S2 (configuration not stated)
  Z-AUC: 1.18 (inactive)
[1]
  Z-AUC: 0.703
Measured here: PEO4 Z-AUC
  Z-AUC: 0.789

## Cc1nnc(NS(=O)(=O)c2ccc(N)cc2)s1
  Z-AUC: 1.31 (inactive)
[1]
  Z-AUC: 0.997
Measured here: PEO4 Z-AUC
  Z-AUC: 1.46

## COC(c1ccccc1)(c1ccccc1)[C@H](Oc1nc(C)cc(C)n1)C(=O)O
  Z-AUC: 1.02 (inactive)
[1]
  Z-AUC: 1.24
Measured here: PEO4 Z-AUC
  Z-AUC: 1.24

## Nc1nc(=S)c2[nH]cnc2[nH]1
  Z-AUC: 0.0206 (inactive)
[1]
  Z-AUC: -0.887
Measured here: PEO4 Z-AUC
  Z-AUC: -1.01

## CC(=O)CC(c1ccccc1)c1c(O)c2ccccc2oc1=O (configuration not stated)
  Z-AUC: 1.13 (inactive)
[1]
  Z-AUC: 1.51
Measured here: PEO4 Z-AUC
  Z-AUC: 1.67

## CC(C)(C)C(=O)OCOP(=O)(COCCn1cnc2c(N)ncnc21)OCOC(=O)C(C)(C)C
  Z-AUC: 0.383 (inactive)
[1]
  Z-AUC: 0.013
Measured here: PEO4 Z-AUC
  Z-AUC: -0.0203

## CCN(CC)CCn1c(=O)c(Cc2ccc(OC)cc2)nc2ccccc21
  Z-AUC: 0.658 (inactive)
[1]
  Z-AUC: 1.23
Measured here: PEO4 Z-AUC
  Z-AUC: 1.19
